Inconclusive results are not listed. Entries that show only a call come without a potency. Values without a mark were called inactive. Active and inactive are the calls of the source. Calls come from the whole dose curve; as a rule, active = well fitted activation curve with a large enough effect in the repeat runs; inconclusive = weak or mixed curves; inactive = flat fitted curve, though single readings scatter.
Assay: Caspase-3/7 induction in HepG2 cells by small molecules, qHTS assay (AID 1346978); note: nearly all actives have a fitted effect of over 15% in size
Details: HepG2 caspase-3/7 activation, Caspase-Glo luminescence, 17 h; series mostly up to 92.4 µM
Excerpt: National Center for Advancing Translational Sciences [NCATS] NIH Chemical Genomics Center [NCGC] U.S. Environmental Protection Agency [EPA] National Institutes of Environmental Health Sciences [NIEHS] National Toxicology Program [NTP] Assay overview: Apoptosis is a process of programmed cell death and plays a central role in the development of multicellular organisms. It is a highly regulated process and induces cell death by activating caspases, which are the members of cysteine aspartic acid-specific protease (caspase) family. Caspases involved in apoptosis are classified by their mechanism of action as initiator caspases (caspase-2, -8, -9 and -10) and executioner caspases (caspase-3, -6, and -7). Inhibition of apoptosis results in number of cancers, autoimmune diseases, inflammatory diseases and viral infection. To identify small molecule compounds that induce apoptosis, a homogeneous, luminescent Caspase-Glo 3/7 assay was used. Wild type HepG2 cells were used to screen Tox21 libraries for identifying caspase-3/7 activity inducers.
Assay Protocol Summary: HepG2 cells were dispensed at 2,000 per well in 5uL of culture medium into white solid bottom 1536-well plates (Corning Life Sciences, Corning, NY) using a Multidrop Combi (Thermo Scientific, Waltham, MA) dispenser. The assay plates were incubated at 37 C and 5% CO2 for 5hr, and then 23nL of compounds dissolved in DMSO and positive control were transferred using a Pintool station (Wako, San Diego, CA). The assay plates were incubated at 37C and 5% CO2 for 17hr. For caspase-3/7 activity read, 4uL of Caspase-Glo 3/7 reagent (Promega Corporation, Madison, WI) was added to each well of the assay plates using Flying Reagent Dispenser (FRD, Aurora Discovery, San Diego, CA) and incubated the assay plates at room temperature for 30min. The luminescence signal was quantified using a ViewLux plate reader (Perkin Elmer, Shelton, CT).

Row | SMILES | Potency | caspase activation
1 | CC(CC=O)CCCC(C)(C)O (stereo not given) | inactive | –
2 | CCCCCCCCOS(=O)(=O)O | inactive | –
3 | CCC(C)NC(N)=O (stereo not given) | inactive | –
4 | CC(=O)NCCCCCC(=O)O | inactive | –
5 | O=C(OCC1(COC(=O)c2cccnc2)CCCC(COC(=O)c2cccnc2)(COC(=O)c2cccnc2)C1O)c1cccnc1 | inactive | –
6 | NCCS | inactive | –
7 | CC(=O)c1ccc2c(c1)Cc1ccccc1-2 | inactive | –
8 | CCCC(=O)C(C)=O | inactive | –
9 | CC(C)CC(C)CC(C)CC(C)COC(=O)c1ccccc1C(=O)OCC(C)CC(C)CC(C)CC(C)C (stereo not given) | inactive | –
10 | CCCCCCCCC1CCC(=O)O1 (stereo not given) | inactive | –
11 | CCCCCCCCCCCCCC | inactive | –
12 | CCC(C=O)CC | inactive | –
13 | O=P(O)(O)OP(=O)(O)O | inactive | –
14 | Cc1ccsc1/C=C/C1=NCCCN1C | inactive | –
15 | CCOC(=O)c1ccc(OC(=O)CCCCCN=C(N)N)cc1 | inactive | –
16 | CCNC(=O)C1CC(C)CCC1C(C)C (stereo not given) | inactive | –
17 | CC(=O)c1sc(C)nc1C | inactive | –
18 | CCCCCCOc1ccccc1C(N)=O | inactive | –
19 | C=COCCOCCOCCOC=C | inactive | –
20 | C=C(C)C1CCC(C)(O)CC1 (stereo not given) | inactive | –

Row | SMILES | Potency | caspase activation
21 | COCCc1ccc(OCC2CO2)cc1 (stereo not given) | inactive | –
22 | COC(=O)[C@@H]1[C@H]2C[C@H]3c4[nH]c5ccccc5c4CCN3C[C@@H]2CC[C@@H]1O | inactive | –
23 | CCCCCCCCCCl | inactive | –
24 | CC(=O)/C=C/C1C(C)=CCC(C)C1(C)C (stereo not given) | inactive | –
25 | C=Cc1ccccn1 | inactive | –
26 | Cc1[nH]cnc1-c1ccc(Cl)cc1 | inactive | –
27 | OCCN(CCO)c1cccc(Cl)c1 | inactive | –
28 | NNc1nnc(NN)c2ccccc12 | inactive | –
29 | Cc1nc2n(c(=O)c1CCN1CCC(c3noc4cc(F)ccc34)CC1)CCC[C@H]2O | – | 0.536% [at 19 µM]
30 | CCOCCOCCOCC | inactive | –
31 | O=C(OCc1ccccc1)C(=O)OCc1ccccc1 | inactive | –
32 | Cc1cc(Cl)c(C)cc1Cl | inactive | –
33 | CNS(=O)(=O)CCc1ccc2[nH]cc(C3CCN(C)CC3)c2c1 | inactive | –
34 | COc1ccc2c(c1)C(=O)N(CCc1ccc(S(=O)(=O)NC(=O)NC3CCCCC3)cc1)C(=O)C2(C)C | inactive | –
35 | C=CC(OCC)OCC | inactive | –
36 | C=C(C)C(=O)OCC(C)(C)COC(=O)C(=C)C | inactive | –
37 | O=C(NCCN1CCOCC1)c1ccc(Cl)cc1 | inactive | –
38 | Cc1ccc2c(c1)OCC(=O)CO2 | inactive | –
39 | CC(=O)Nc1ccc(S(=O)(=O)Cl)cc1 | inactive | –
40 | CCOc1cc(NC(C)=O)ccc1C(=O)OC | inactive | –

Reference: PubChem BioAssay (Tox21)
